Measurements from PubChem BioAssay (NCI).
Compounds without any hit were thinned out: in the full panel of roughly 83,000, 20% have a hit.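 Cells were grown in 96-well plates and exposed to the test compound at a single concentration for 48 hours; results are reported as percent growth, with values below 10 considered active.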 A number with no mark means an inactive call. Active and inactive are the calls of the source.

These compounds were tested on HL-60(TB) leukemia (assay: NCI-60 one-dose screen, 48 h (100 = growth as untreated, 0 = no growth, -100 = all killed)). Conditions: 10 µM unless noted.

Compound | growth
O=c1oc2c([nH]c3ccc4ccccc4c32)c2ccccc12 | 129%
CC(C)Sc1nc(NNC(N)=S)c(C#N)c(-c2ccc(F)cc2)n1 | 94.9%
CCC1S/C(=N\N=C(/C)c2cc3ccccc3o2)N(c2ccccc2)C1=O (stereo not given) | -93.7% (active)
COc1cccc(/C=C2\Oc3cc(OCCCN4CCCC4)ccc3C2=O)c1OC | 96.3%
Cc1cc(O[C@@H]2O[C@@H](C)[C@H](O)[C@@H](O)[C@H]2O)c2c3c(c(O[C@@H]4O[C@@H](C)[C@H](O)[C@@H](O)[C@H]4O)cc2c1)C(=O)c1c(O)cccc1C3=O | 64.9%
CCSc1ccc([C@@H]2[C@@H](O)C(=O)N2c2cc(OC)c(OC)c(OC)c2)cc1 | -35.4% (active)
O=c1cc(-c2ccccc2)nc2cc(-c3ccco3)[nH]n12 | 82.7%
CCCCCc1c(C)[nH]c(/C=C2\N=C(c3ccc[nH]3)C=C2Oc2ccccc2)c1C | -49.6% [100 µM] (active)
CCOC(=O)/C(C#N)=C\c1c[nH]c2ccccc12 | 104%
CCCCOC(=O)c1cc(O)c(O)c(O)c1 | 24.7%
CC(O)C(O)C(O)C(O)C(O)C(=O)NNc1ccccc1 (stereo not given) | 116%
O=C1c2cccc(NCCN=Cc3ccccc3O)c2C(=O)c2c(NCCN=Cc3ccccc3O)cccc21 | 31.6%
Cc1cccc[n+]1C1c2ccccc2-c2ccccc21 | 92%
CN1CCN(CC#CCOC(=O)CNC(=O)[C@]23CCC(C)(C)C[C@H]2C2=CC[C@@H]4[C@@]5(C)CC[C@H](O)C(C)(C)[C@@H]5CC[C@@]4(C)[C@]2(C)CC3)CC1 | 49.7%
CC(O)CN(CCO)CCN(CCO)CC(C)O (stereo not given) | 102%
Cc1cc(-c2nc3ccccc3s2)ccc1NC(=O)COc1ccc(Cl)cc1 | 99.1%
CCOc1ccc(C(C[N+](=O)[O-])Sc2ccccc2N)cc1 (stereo not given) | -16.2% (active)
CCc1ccc(C2=C/C(=C/c3ccc(Cl)cc3)C(=O)N2CCc2ccc(S(N)(=O)=O)cc2)cc1 | -18.9% (active)
COc1cc(F)c(/C=C/c2cc(/C=C/c3cc(OC)c(OC)cc3F)n(-c3cc(F)cc(F)c3)n2)cc1OC | 87.6%
C=C(C)[C@@H]1CC[C@]2(C(=O)n3ccnc3)CC[C@]3(C)[C@H](CC[C@@H]4[C@@]5(C)CCCNC(C)(C)[C@@H]5CC[C@]43C)[C@@H]12 | -56.2% (active)

Compound | growth
N=c1nc(N)ncn1-c1ccccc1 | 110%
COc1cc2c(=O)n(CCCN(C)C)c3c4cc5c(cc4ccc3c2cc1OC)OCO5 | 55%
NCCN1CCNCC1 | 97.6%
COc1ccc(C(=O)c2cc3c(N)c(C(=O)Nc4ccc(Br)cc4)sc3nc2C)cc1 | 80.2%
CN(C)CCCNC(=O)c1cncnc1Nc1ccc(OCc2cccc(F)c2)c(Cl)c1 | -60.7% (active)
O=C(Nc1ccc(Br)cc1)Nc1cccc(Br)c1 | 5.54% (active)
CN(C)CCCN1c2nc3ccccc3cc2Sc2cc3ccccc3nc21 | 43.9%
O=c1c2c(c3ccccc3n1-c1ccccc1)NC(=S)NC2c1ccc(Cl)cc1 (stereo not given) | 22.1%
Cn1c(-c2ccccc2)cc(=O)cc1-c1ccccc1 | 99.8%
COc1ccc(NC(=O)c2sc3nc(C)c(C(=O)/C=C/c4ccccc4)cc3c2N)cc1 | 24.2%
CC(=O)N1CCN(CCNC(=O)n2cc(-c3ccncc3)c(-c3cc(O)cc(Cl)c3)n2)CC1 | 59.9%
CC(=O)[C@@]1(O)CC[C@H]2[C@@H]3CC[C@@H]4CC(=O)CC[C@]4(C)[C@H]3[C@@H](O)C[C@@]21C | 102%
O=C(CCc1nnc2sc(-c3ccccc3)nn12)c1nc2ccccc2[nH]1 | 105%
CC(=O)OC1CC2C(C)(C)CCC[C@]2(C)C2=C1C(O)=C(C(C)C)C(=O)C2=O (stereo not given in full) | 3.12% (active)
COc1cc(/C=N/OC(=O)Nc2ccccc2)cc(OC)c1OC | 99.2%
CC1CCC(C(C)C)C(NN)C1 (stereo not given) | 70.2%
C[N+]1=C(/C=C/c2ccc(I)cc2)C(C)(C)c2ccccc21 | 39.4%
c1ccc2sc(SCCCn3ccnc3)nc2c1 | 110%
Cc1ccc(/C=C(\C#N)n2nnc3cc(Cl)c(Cl)cc32)cc1 | 1.4% (active)
Cc1ccccc1-n1nnc(C(=O)Nc2ccc(-c3ccccc3)cn2)c1C | 28.8% [50 µM]
